An excerpt weighted towards active compounds, which were near 1% of everything screened.
Fh CTSL1 inh – cathepsin L1 inhibition, PFM18AAP counter-screen. recombinant F. hepatica cathepsin L1, Z-Leu-Arg-MCA fluorescence. inhibition, % at 5.96 µM. 300,000 tested, 0.49% active;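 active means inhibition above the mean of all tested compounds plus 3 SD, set per screening campaign, cut at about 17% in these data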;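 further: 0% = plate median of test compound wells and 100% = 1 µM Z-Phe-Ala-diazomethylketone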
CR mimetic SO – yeast age-related superoxide inhibition as caloric restriction mimetic; superoxide response (% of plate mean), % at 10 µM; 330,000 tested, 0.18% active; S. cerevisiae aged cells, superoxide DHE fluorescence; stronger effect = lower value;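 active means superoxide response under a set limit, about three screen SD below normal, cut at about 65% in these data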;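 further: yeast aged for seven days with compound at 30 °C before DHE staining; 100% = average MFI of all compound-treated wells on the plate with controls excluded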
hiPSC survival – increases survival of single human iPS cells; hiPSC single-cell survival, ATPlite luminescence; 100% = ROCK inhibitor wells, 0% = DMSO; survival enhancement, % at 20 µM; 360,000 tested, 0.044% active; in the data active means survival enhancement above about 18%;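 further: cells exposed to compounds for 16 hours before the ATP read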
V-ATPase pHluor – alters yeast V-ATPase proton transport; 350,000 tested, 0.37% active; response, % at 10 µM; S. cerevisiae, pHLuorin cytosolic pH fluorescence; in the data active means response mostly above about 7.3%, no sharp cut-off; inactive means mostly below about 5.4%; further: actives read high
Active calls of the source: *.

Screening CC(=O)N1CCc2cc(Br)cc(S(=O)(=O)CCC(=O)N3CCN(c4ccccn4)CC3)c21 returned Fh CTSL1 inh 21*, CR mimetic SO 87, hiPSC survival 2 and V-ATPase pHluor -7.
Screening COc1ccc(C(=O)NCc2nnc(SCC(=O)Nc3cc(Cl)ccc3OC)o2)cc1 returned Fh CTSL1 inh -4, CR mimetic SO 95, hiPSC survival 0 and V-ATPase pHluor -23.
Screening Cc1ccc(NC(=O)COC(=O)CNC(=O)C2CCCCC2)c(Br)c1 returned Fh CTSL1 inh 47*, CR mimetic SO 95, hiPSC survival 2 and V-ATPase pHluor -1.
For CCC(C(=O)N1CCOCC1)n1nc(C)c2c(C)n(-c3ccccc3)nc2c1=O (stereo not given) the results were Fh CTSL1 inh 4, CR mimetic SO 96, hiPSC survival -1 and V-ATPase pHluor -1.
Screening Cc1ccc(S(=O)(=O)N2CCCCC2)cc1NC(=O)COC(=O)c1ccc2c(c1)OCO2 returned Fh CTSL1 inh -3, CR mimetic SO 109, hiPSC survival -1 and V-ATPase pHluor 18*.
For Cc1ccc(C(=O)CN2C(=O)C(C)Oc3ccccc32)cc1 (stereo not given) the results were Fh CTSL1 inh -1, CR mimetic SO 85, hiPSC survival -1 and V-ATPase pHluor 4.
Screening O=C(COC(=O)c1ccc(S(=O)(=O)NCc2ccco2)cc1)Nc1ccc(Cl)cn1 returned Fh CTSL1 inh -5, CR mimetic SO 89, hiPSC survival 4 and V-ATPase pHluor -2.
For COc1ccc(OC(=O)c2cccc(S(=O)(=O)N3CCCC3)c2)cc1 the results were Fh CTSL1 inh -6, CR mimetic SO 93, hiPSC survival 4 and V-ATPase pHluor -1.
`Cc1cccc(Cc2c(C)nc3c(C(=O)NCc4ccco4)cnn3c2C)c1` gave Fh CTSL1 inh -1, CR mimetic SO 114, hiPSC survival 19* and V-ATPase pHluor -7.
For O=C(CN1CCN(c2ccccn2)CC1)Nc1ccccc1F the results were Fh CTSL1 inh -5, CR mimetic SO 95, hiPSC survival 0 and V-ATPase pHluor -4.
`FC(F)(F)c1cccc(-c2nnc(-c3ccccc3)c(N3CCOCC3)n2)c1` gave Fh CTSL1 inh 17*, CR mimetic SO 116, hiPSC survival -5 and V-ATPase pHluor 3.
Screening O=C(NCCN1CCCCCC1)C1CCC(CNS(=O)(=O)c2cccc3cccnc23)CC1 (stereo not given) returned Fh CTSL1 inh 39*, CR mimetic SO 91, hiPSC survival -2 and V-ATPase pHluor 0.
For CCOC(=O)c1ccc2ncc(C(=O)OCC)c(NCCN(C)C)c2c1 the results were Fh CTSL1 inh 66*, CR mimetic SO 100, hiPSC survival 2 and V-ATPase pHluor 0.
Screening CN1CCc2c(sc3nc(NCCO)n(-c4cccc(Cl)c4)c(=O)c23)C1 returned Fh CTSL1 inh 1, CR mimetic SO 95, hiPSC survival 0 and V-ATPase pHluor -1.
Cc1ccccc1-c1nc(CS(=O)(=O)CC(=O)N2CCCCC2)c(C)o1 was read as Fh CTSL1 inh -2, CR mimetic SO 99, hiPSC survival 1 and V-ATPase pHluor 0.
For O=C(CNC(=O)c1ccccc1)OC(C(=O)c1ccccc1)c1ccccc1 (stereo not given) the results were Fh CTSL1 inh 18*, CR mimetic SO 106, hiPSC survival 0 and V-ATPase pHluor 0.
`CCc1ccccc1NC(=S)N1CCN(c2ccccc2F)CC1` gave Fh CTSL1 inh 19*, CR mimetic SO 90, hiPSC survival 0 and V-ATPase pHluor -1.
CCOc1cc(/C=C/C(=O)NCCc2ccc(S(N)(=O)=O)cc2)ccc1OCC(C)C was read as Fh CTSL1 inh 19*, CR mimetic SO 107, hiPSC survival 1 and V-ATPase pHluor -2.
For CC(Cl)C(=O)Nc1cc(C(C)(C)C)nn1-c1ccccc1 (stereo not given) the results were Fh CTSL1 inh 6, CR mimetic SO 77, hiPSC survival 3 and V-ATPase pHluor -1.
`Cc1nn(C)c(C)c1S(=O)(=O)N(CC(=O)Nc1nccs1)c1ccc(C(C)C)cc1` gave Fh CTSL1 inh 0, CR mimetic SO 105, hiPSC survival -3 and V-ATPase pHluor 1.
COc1ccc2[nH]c(C(=O)N(Cc3ccccn3)Cc3ccccn3)cc2c1 was read as Fh CTSL1 inh 1, CR mimetic SO 116, hiPSC survival -1 and V-ATPase pHluor 37*.
CCOC(=O)/C=C/C(=O)Nc1ccc(Oc2ccccc2)cc1 was read as Fh CTSL1 inh 31*, CR mimetic SO 102, hiPSC survival -1 and V-ATPase pHluor 4.
`CC1=C(C(=O)N(C)C)CC(CC(=O)NCc2cccs2)C(=O)N1Cc1ccc(F)cc1` (stereo not given) gave hiPSC survival 1.
CCOC(=O)c1cnc2nc(NCc3ccc(OC)c(OC)c3)[nH]n2c1=O was read as Fh CTSL1 inh 20*, CR mimetic SO 93, hiPSC survival -2 and V-ATPase pHluor 2.
Screening COc1ccc(N=CC2CCCCC2=O)c([N+](=O)[O-])c1 (stereo not given) returned hiPSC survival 1 and V-ATPase pHluor -6.
`C[C@@H]1CCCCO[C@@H](CN(C)S(=O)(=O)c2cccs2)[C@@H](C)CN([C@H](C)CO)C(=O)c2cc(NS(=O)(=O)c3ccccc3)ccc2O1` gave hiPSC survival 22* and V-ATPase pHluor 0.
Screening O=C1C=C(N2CCCCC2)c2ccccc2C1=O returned Fh CTSL1 inh 92*, CR mimetic SO 126, hiPSC survival 0 and V-ATPase pHluor -2.
Screening Cc1cc(C)n(C(CC(=O)N2CCc3ccccc3C2)C(=O)O)n1 (stereo not given) returned Fh CTSL1 inh -1, CR mimetic SO 99, hiPSC survival -2 and V-ATPase pHluor 16*.
Screening CC(CCc1ccccc1)NC(=O)c1ccc(Cl)nc1 (stereo not given) returned Fh CTSL1 inh 17*, CR mimetic SO 85, hiPSC survival 1 and V-ATPase pHluor 6.
CC(NC(=O)CCl)c1ccc(Cl)c(Cl)c1 (stereo not given) was read as Fh CTSL1 inh 23*, CR mimetic SO 97, hiPSC survival 0 and V-ATPase pHluor 3.
Screening CCOC(CNC(=O)c1cccc([N+](=O)[O-])c1)OCC returned Fh CTSL1 inh 38*, CR mimetic SO 84, hiPSC survival 2 and V-ATPase pHluor -3.
Screening COc1ccc(CC(=O)N2N=C(c3ccncc3)CC2(O)C(F)(F)F)cc1 (stereo not given) returned Fh CTSL1 inh -5, CR mimetic SO 93, hiPSC survival 29* and V-ATPase pHluor 2.
`COc1ccc(-c2sc3cc4c(cc3c2C#Cc2ccc(N)cc2)OCO4)cc1` gave CR mimetic SO 100, hiPSC survival -1 and V-ATPase pHluor -6.
